# Hits are enriched below; roughly 2.4% of the tested compounds scored in any of these assays.
# M1 antag: human M1 muscarinic receptor antagonists, primary screen, CHO-K1 cells, Fluo-8 calcium fluorescence, 1536-well; CHO-K1 hM1, ACh EC80 antagonist; inhibition, % at 3 µM; actives 1.3% (n = 360,000); AID 588852, 2011;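 active means percent inhibition above its own plate's cutoff, namely the mean of that plate's compound wells plus 3 SD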;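 further: peak over basal fluorescence ratio during 140 s after agonist addition; 0% = ACh EC80 plus DMSO and 100% = DMSO alone without agonist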
# Target sequence (P11229 whole entry, looked up): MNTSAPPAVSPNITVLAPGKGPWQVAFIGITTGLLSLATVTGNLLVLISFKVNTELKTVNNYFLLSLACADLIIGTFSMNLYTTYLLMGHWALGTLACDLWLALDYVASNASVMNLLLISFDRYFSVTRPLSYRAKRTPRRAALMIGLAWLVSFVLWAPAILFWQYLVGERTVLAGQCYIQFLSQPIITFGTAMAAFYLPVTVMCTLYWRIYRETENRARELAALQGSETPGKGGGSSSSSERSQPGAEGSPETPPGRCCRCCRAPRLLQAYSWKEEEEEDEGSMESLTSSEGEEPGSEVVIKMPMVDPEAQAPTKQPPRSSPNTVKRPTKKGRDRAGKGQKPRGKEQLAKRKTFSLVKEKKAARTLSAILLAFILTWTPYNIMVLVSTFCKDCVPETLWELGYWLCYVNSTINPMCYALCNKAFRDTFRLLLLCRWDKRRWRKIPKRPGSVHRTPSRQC
# CHRM1 PAM: human M1 muscarinic receptor positive allosteric modulators, primary screen, CHO-K1 cells, Fluo-8 calcium fluorescence, 1536-well; CHO-K1 hM1, ACh EC20; 0% = ACh EC20, 100% = maximal ACh; activation, % at 3 µM; actives 0.088% (n = 360,000); AID 588819, 2011; in the data active means activation above about 19%, passing the limit was not always enough
# CHO-K1 Ca ag: counter-screen for M1 agonists: effect in parental CHO-K1 cells. Fluo-8 calcium fluorescence; scaled to maximal ATP response, vehicle zero. activation, % at 3 µM. actives 0.48% (n = 360,000); in the data active means activation above about 15%;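 further: untransfected CHO-K1 host cells lacking M1 receptor as counterscreen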
# M1 PAM parental: nonselective calcium activators in parental CHO-K1 cells, primary screen, counter-screen for M1 PAM project, cell-based, Fluo-8 calcium fluorescence, full deck, 1536-well. activation, % at 3 µM. AID 602247, 2012. actives 0.02% (n = 360,000). ATP EC20; 0% at ATP EC20, 100% at ATP max;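 active means activation above the run cutoff, the mean activation of all test compounds plus 3 SD, cut at about 40% in these data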;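 further: peak over basal fluorescence ratio in a 140 s read after ATP addition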
# CHO-K1 Ca antag: nonselective inhibitor or artifact in parental CHO-K1 cells; ATP-induced calcium, Fluo-8 fluorescence; inhibition, % at 3 µM; actives 0.6% (n = 360,000);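 active means inhibition above a per-plate cutoff, the plate's mean sample inhibition plus 3 SD, cut at about 24% in these data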;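 further: 0% = DMSO plus EC80 ATP and 100% = DMSO alone without ATP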
# M1 ag: human M1 muscarinic receptor agonists, primary screen, Fluo-8 calcium fluorescence, CHO-K1 cells, HTS; AID 588814, 2011; activation, % at 3 µM; Muscarinic acetylcholine receptor M1 (Homo sapiens), P11229; actives 0.33% (n = 360,000); CHO-K1 hM1, agonist mode; 0% DMSO, 100% acetylcholine EC100;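 active means activation above the run's mean compound activation plus 3 SD, cut at about 16% in these data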;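 further: peak over basal fluorescence ratio within a 140 s kinetic read after compound addition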
# * marks the source's active call; other numbers are inactive results; x = no result given; ! = a repeat was not active.
SMILES,M1 antag,CHRM1 PAM,CHO-K1 Ca ag,M1 PAM parental,CHO-K1 Ca antag,M1 ag
CC(C)CCN1CCN(CC(c2ccccc2)c2ccccc2)CC1CCO (stereo not drawn),35*,-33,0,16,-10,-13
CCN(CC(=O)Nc1ccccc1C(F)(F)F)C(=O)CN1C(=O)NC2(CCCCC2)C1=O,-5,4,0,-26,27*,-4
COc1cc(-c2ccc3cc(OC)c(OC)c(OC)c3c2)cc(OC)c1OC,1,-7,0,5,-9,-7
CC(C)[C@@H]1CC[C@@H](C)C[C@H]1OC(=O)C[n+]1cc(-c2ccc(Cl)cc2)n2c1CCCCC2,94*,-23,3,13,9,-4
CC(=O)Nc1ccc(C(=O)N2CCc3cc4c(cc3C2C)OCCCO4)cc1 (stereo not drawn),57*,-33,0,13,0,-13
CCN(c1ccccc1)S(=O)(=O)c1ccc(Cl)c(C(=O)NCc2ccco2)c1,-8,8,5,10,-20,-5
CC1=C(C(=O)OCc2ccccc2)C(c2ccc3c(c2)OCO3)NC(=O)N1CCCC(=O)O (stereo not drawn),-12,13,1,13,-21,-3
COc1cccc(C(CNC(=O)C(c2ccccc2)c2ccccc2)N(C)C)c1 (stereo not drawn),55*,-33,1,-14,-7,-12
CCOC(=O)C1=C[C@@H](CC)N(S(=O)(=O)c2ccc(C)cc2)[C@H]1c1cccs1,11,-9,0,9,2,-9
CCC(=O)c1ccc(OCC(=O)OCC(=O)Nc2cccc(S(=O)(=O)N3CCCC3)c2)cc1,3,-4,6,4,-15,-4
O=C(N/N=C/c1ccccc1[N+](=O)[O-])c1ccncc1,0,26*,0,0,-7,-2
CCCC(C)C(=O)Nc1ncc(S(=O)(=O)c2ccc([N+](=O)[O-])cc2)s1 (stereo not drawn),28,-5,36*,6,14,40*
O=C(Nc1ccc(Cl)c(Cl)c1)Nc1ccccc1O,19,-7,13,-9,25*,2
O=C(Nc1ccc(Oc2ccccc2)cc1)c1csc([C@H]2C[C@H](O)[C@@H](CO)O2)n1,32*,-16,14,-5,1,3
COC(=O)c1ccc(/C=N/OCC(=O)NC2CCCC(C)C2C)cc1 (stereo not drawn),31*,-13,5,19,-3,3
O=C(COc1cccnc1[N+](=O)[O-])Nc1ccc2c(c1)OC(F)(F)O2,50*,-26,4,22,-1,-8
CCCCCCN1C[C@H](O)[C@@H](n2cc(COC(=O)c3ccccc3)nn2)C[C@@H]1c1ccccc1,-2,-1,0,-12,1,-4
CCN1C(=O)CC(C(=O)Nc2ccc(F)cc2)SC1=Nc1ccc2c(c1)OCO2 (stereo not drawn),12,-3,3,15,10,-1
c1ccc(Oc2ccc(-c3ccn[nH]3)cc2)cc1,-3,2,1,-18,2,-3
COc1ccc(NC(=O)c2ccccc2)c([N+](=O)[O-])c1,-9,9,1,5,-8,-2
COc1ccccc1CCNC(=O)c1cc(-c2ccccn2)nc2ccccc12,32*,-11,2,-6,15,-4
CN1CCC(N(C)C(=S)Nc2ccc(SC(F)F)cc2)CC1,-1,-3,1,9,-6,18*
O=C(Nc1cccc(-c2nc3ccccc3o2)c1)c1ccc(N2C(=O)C3C4C=CC(C4)C3C2=O)cc1 (stereo not drawn),37*,-11,3,18,-7,1
CC(OC(=O)c1cc(=O)[nH]c2ccccc12)C(=O)NC1CCCCC1C (stereo not drawn),-2,5,0,-21,9,-2
COc1ccc(-c2ccc3c(c2)c(Sc2ccccc2)c(-c2ccccc2)n3C)cn1,x,x,1,21,-17,x
SMILES,M1 antag,CHRM1 PAM,CHO-K1 Ca ag,M1 PAM parental,CHO-K1 Ca antag,M1 ag
Nc1ccn([C@@H]2O[C@H](CNCc3ccc(OCC(=O)Nc4nccs4)cc3)[C@@H](O)[C@H]2O)c(=O)n1,-13,4,1,-11,-3,-3
O=C(Cn1cc([N+](=O)[O-])cn1)NCc1ccccc1,-3,2,2,12,0,-1
CCOC(=O)C(Cc1ccc(O)cc1)NC(=O)CCc1c[nH]c2ccccc12 (stereo not drawn),-3,0,11,4,-5,21*
Cc1ccccc1CS(=O)(=O)CCC(=O)NCc1ccc(F)cc1Cl,-14,11,3,24,-14,1
O=C(CN1C(=O)NC2(CCCC2)C1=O)N1CCN(c2ccc(C(F)(F)F)cc2[N+](=O)[O-])CC1,-2,8,1,-12,2,-1
Cc1c(CCOC(=O)c2ccccc2)sc[n+]1CC(=O)c1ccc(Br)cc1,77*,-32,1,-9,-6,-11
O=c1oc(-c2ccccc2NS(=O)(=O)c2ccc(F)cc2)nc2ccccc12,-1,2,0,-6,-12,-2
CC(C)CCOc1ccc(C(=O)NCC(c2ccco2)N(C)C)cc1 (stereo not drawn),28*,-30,-1,7,-4,-12
O=C(NCCc1ccccc1F)C1CCC(=O)N(Cc2ccc(Cl)cc2)C1 (stereo not drawn),-20,10,1,-23,-7,-3
COc1ccc(N2CCN(C(=O)COC(=O)c3oc4ccc(OC)cc4c3C)CC2)cc1,14,-12,16*,-9,5,0
Cc1cccc(NC(=S)N2CCN(Cc3ccccc3)CC2)c1C,3,-1,14,15,9,23*
O=C1CCCN2N=C(SCC(=O)Nc3ccc(Cl)cc3)SC2=N1,-4,0,13,6,-4,-1
CCc1ccccc1-n1nnnc1SCC(=O)Nc1cc(C)on1,-1,4,1,-10,-10,0
O=c1oc2c(O)cccc2cc1-c1nc2ccccc2[nH]1,10,-9,13,-8,11,18*
Cc1ccc(C(=O)N/C(=C\c2cccnc2)C(=O)N2CCCC2)cc1,-9,13,0,5,-7,0
COc1cccc(NC(=O)CN2C(=O)CSc3nc(C)cc(C)c32)c1,-3,-5,0,-2,-8,0
O=C(Nc1cccc(C(F)(F)F)c1)C1=CC=CN2CCS(=O)(=O)N=C12,21,-11,0,-13,6,-6
O=C(NCc1ccco1)C(=O)NCC1OCCN1S(=O)(=O)c1cc(F)ccc1F (stereo not drawn),-2,1,1,0,-11,16*
COc1ccc(CCNC(=O)c2ccc3ccccc3n2)cc1OC,-5,1,2,8,3,-6
COc1ccc(-c2cc(C(F)(F)F)n3nc(C(=O)Nc4c(C)n(C)n(-c5ccccc5)c4=O)c(Cl)c3n2)cc1,1,-9,0,-15,26*,-6

# Screening data from PubChem BioAssay.
